# Fam108B counter: counter-screen for RBBP9 inhibitors: inhibitors of mouse Fam108B; recombinant Fam108B, FP-Rh probe fluorescence polarization; inhibition, % at 9.51 µM; 300,000 tested, 0.33% active; AID 1947;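 active = inhibition above the screen mean inhibition plus 3 SD, computed separately per campaign, cut at about 18% in these data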;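 note: inhibitors lower polarization as less probe binds the enzyme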
# LYPLA1 inh: LYPLA1 (human) inhibition in PME1 counter-screen | AID 2174 | inhibition, % at 5.9 µM | O75608 | 320,000 tested, 0.16% active | recombinant LYPLA1, FP-Rh probe fluorescence polarization;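 active = inhibition above the mean of all tested compounds plus 3 SD, set per campaign, cut at about 14% in these data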;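 note: inhibitors block serine hydrolase probe labeling of LYPLA1 so polarization falls; 0% = enzyme with DMSO and 100% = wells lacking LYPLA1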
# GSTO1 counter: counter-screen for RBBP9 inhibitors: inhibitors of human GSTO1 | inhibition, % at 5.96 µM | 300,000 tested, 1.1% active | recombinant GSTO1, activity-based probe fluorescence polarization | P78417 | AID 1974;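 active = inhibition above the campaign mean inhibition plus 3 SD, cut at about 35% in these data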;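 note: 0% = GSTO1-1 with DMSO and 100% = wells lacking GSTO1-1 enzyme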
# PAD4 inh: PAD4 (human) enzyme inhibition; recombinant PAD4, RCA probe fluorescence polarization; inhibition, % at 6.36 µM; 330,000 tested, 0.41% active; AID 485272;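 active = percent inhibition above a cutoff equal to the mean of all tested compounds plus 3 SD, cut at about 15% in these data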;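 note: 0% = PAD4 with RCA probe and DMSO and 100% = probe without PAD4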
# LYPLA2 inh: LYPLA2 (human) inhibition in PME1 counter-screen; O95372; recombinant LYPLA2, FP-Rh probe fluorescence polarization; inhibition, % at 5.9 µM; 320,000 tested, 0.38% active; AID 2177;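 active = inhibition above the screen-wide mean plus 3 SD, limit set per campaign, cut at about 26% in these data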;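 note: 0% = LYPLA2 with DMSO and 100% = wells lacking LYPLA2 enzyme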
# Target sequence (O95372 whole entry, looked up): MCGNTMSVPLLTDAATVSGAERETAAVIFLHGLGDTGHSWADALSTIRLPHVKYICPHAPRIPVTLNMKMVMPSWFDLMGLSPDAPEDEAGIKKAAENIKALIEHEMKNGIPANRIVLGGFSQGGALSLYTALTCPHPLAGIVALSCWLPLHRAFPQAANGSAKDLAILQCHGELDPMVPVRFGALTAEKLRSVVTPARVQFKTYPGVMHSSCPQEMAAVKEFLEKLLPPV
# PME-1 inh: blocks human protein phosphatase methylesterase 1 | recombinant PME-1, FP-Rh probe fluorescence polarization | inhibition, % at 5.9 µM | 320,000 tested, 0.53% active;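 active = inhibition above the campaign mean of all compounds plus 3 SD, cut at about 26% in these data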;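 note: competitive labeling of PME-1 active site by serine hydrolase directed probe; 0% = PME-1 with DMSO and 100% = wells lacking PME-1 enzyme; inhibitors block probe labeling so polarization falls and inhibition rises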
# Target sequence (Q9Y570 whole entry, looked up): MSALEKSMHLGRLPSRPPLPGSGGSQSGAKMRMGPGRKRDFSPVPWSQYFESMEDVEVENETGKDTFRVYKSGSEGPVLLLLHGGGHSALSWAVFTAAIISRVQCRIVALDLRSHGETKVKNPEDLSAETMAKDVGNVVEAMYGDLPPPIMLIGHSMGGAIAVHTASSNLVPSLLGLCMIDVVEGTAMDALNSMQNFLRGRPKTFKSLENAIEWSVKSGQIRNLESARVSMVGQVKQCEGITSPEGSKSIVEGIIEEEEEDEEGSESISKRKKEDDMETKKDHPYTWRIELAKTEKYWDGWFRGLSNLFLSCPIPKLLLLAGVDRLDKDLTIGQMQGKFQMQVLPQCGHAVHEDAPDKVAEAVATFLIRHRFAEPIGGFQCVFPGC
# LYPLA2 conf: LYPLA2 (human) inhibition, confirmation counter-screen | AID 2232 | recombinant LYPLA2, FP-Rh probe fluorescence polarization | inhibition, % at 5.9 µM | 1,100 tested, 72% active | shares compounds with LYPLA2 inh;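 active = mean inhibition across replicates above the hit cutoff set in the primary screen, cut at about 26% in these data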;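 note: blocked labeling of the enzyme by serine hydrolase FP-Rh probe lowers polarization; 0% = enzyme with DMSO and 100% = wells lacking LYPLA2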
# LYPLA2 ABPP: blocks human acyl-protein thioesterase 2 in gel ABPP; AID 652029; shares compounds with LYPLA2 inh; inhibition, % at 20 µM; rhLYPLA2 in mouse brain proteome, gel ABPP FP-Rh; 150 tested, 30% active;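 active = inhibition of LYPLA2 enzyme probe labeling above about 50%, limit read from the data; inactive = inhibition below that limit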;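 note: loss of FP-Rh probe labeling of the LYPLA2 gel band measured as band density; 0% = DMSO only control band and 100% = blank gel background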
# An asterisk follows results filed as active; . = no result given. Only some compounds are listed: those with a hit (about 1.7% of all), similar ones and a draw of the others.
SMILES,Fam108B counter,LYPLA1 inh,GSTO1 counter,PAD4 inh,LYPLA2 inh,PME-1 inh,LYPLA2 conf,others
COc1ccc(N(C(C)=O)S(=O)(=O)c2cc(OC)ccc2OC)cc1,-3.6,3.1,0.5,1.4,-1.1,-1.6,.,
CCCC(=O)Nc1ccc(N2CCN(C(=O)c3cc4ccccc4o3)CC2)cc1,0.3,10.0,-1.9,1.2,45.1*,2.2,49.6*,
O=[N+]([O-])c1ccc(SCc2c(F)cccc2Cl)nc1,2.8,7.4,-1.2,-1.9,31.2*,1.1,37.7*,
O=C(O)c1ccc(S(=O)(=O)NC2CCCCCC2)cc1,1.0,4.4,9.5,-2.6,10.2,5.0,.,
O=C(CCC(=O)N1CCN(c2ccc(C(F)(F)F)cn2)CC1)c1cccs1,.,3.5,.,0.1,32.1*,3.8,25.1,
CCC1CCC(c2nnc(-c3ccc([N+](=O)[O-])cc3)o2)CC1 (centres undefined),3.9,6.0,6.5,-0.4,49.3*,-2.3,51.3*,LYPLA2 ABPP=23.0
CCCOc1ccc(N2C(=O)CC(N3CCN(c4ccc([N+](=O)[O-])cc4)CC3)C2=O)cc1 (centres undefined),-4.6,1.8,-1.0,0.2,35.0*,5.8,36.4*,
Cc1cccc(N2C(=O)CC(N3CCN(c4cccc(C(F)(F)F)c4)CC3)C2=O)c1 (centres undefined),1.7,13.6,0.3,-2.8,45.6*,7.5,39.7*,
COc1ccc(C(=O)O/N=C(\C)c2nccs2)cc1,3.5,10.2,-0.9,0.5,30.3*,7.1,29.1*,
CC1CCN(CC(=O)N2CCc3ccccc32)CC1,0.8,-0.2,3.7,-1.9,-0.1,-2.1,.,
O=C(Oc1ccc(Cl)cc1)c1ccc(N2CCOCC2)c([N+](=O)[O-])c1,0.3,3.7,0.3,4.3,33.2*,-2.6,28.1*,
COc1cc2c(cc1OC)CN(C(=O)c1cc(S(=O)(=O)N3CCOCC3)ccc1Cl)CC2,-2.2,1.8,10.3,-4.8,7.7,-1.0,.,
O=[N+]([O-])c1ccccc1OCC(O)CN1CCN(CC(O)COc2ccccc2[N+](=O)[O-])CC1 (centres undefined),-0.7,-0.1,2.6,-7.1,44.4*,3.5,49.3*,
O=C(c1ccc(CNS(=O)(=O)c2ccccc2)cc1)N1CCN(Cc2ccccc2)CC1,2.1,0.2,3.0,3.7,32.7*,2.1,32.2*,
Cc1cc(C)c(C(=O)OCC(=O)Nc2cccc(S(=O)(=O)N3CCCCC3)c2)c(C)c1,-31.4,-28.4,-14.0,2.0,-47.5,-18.6,.,
CCCC(=O)c1ccc(N2CCN(C(=O)c3ccc(Br)cc3)CC2)c(F)c1,0.6,3.3,-3.6,-2.4,38.9*,2.1,70.4*,LYPLA2 ABPP=8.0
Cc1ccc(C(=O)O)cc1NC(=S)NC(=O)Cc1ccccc1,-1.8,2.3,-0.3,2.4,2.7,3.7,.,
Cc1cc2nnc(SCC(=O)N3CCCCC3)n2c(N)n1,2.7,0.9,0.3,1.9,-2.0,-2.7,.,
O=C(c1ccc(N2CCNCC2)cc1)c1cccnc1,-2.1,4.2,-0.4,-2.3,25.8*,2.4,9.4,
Cc1nc2ccccc2n1C1CC(=O)N(Cc2ccccc2)C1=O (centres undefined),0.4,-0.2,3.1,-1.9,2.9,-2.3,.,
CCOC(=O)c1cnc(-n2[nH]c(C)c(Cc3ccccc3)c2=O)[nH]c1=O,3.5,-1.6,20.6,2.0,0.8,-0.1,.,
O=[N+]([O-])c1ccc(Sc2ccccc2Cl)nc1,2.7,3.6,6.5,-0.8,45.2*,-0.6,47.8*,
O=C(c1nc2ccccn2c1CNCCCn1nnc2ccccc21)N1CCOCC1,1.3,-0.3,2.0,0.1,-4.9,1.2,.,
CC(=O)c1ccc(OCC(O)CN2CCN(CCN3C(=O)c4cccc5cccc(c45)C3=O)CC2)cc1 (centres undefined),1.1,1.5,-3.7,0.9,52.7*,1.7,59.1*,LYPLA2 ABPP=20.0
Oc1ccccc1/C=N/Nc1nn[nH]n1,0.6,3.2,24.8,1.5,4.3,3.1,.,
SMILES,Fam108B counter,LYPLA1 inh,GSTO1 counter,PAD4 inh,LYPLA2 inh,PME-1 inh,LYPLA2 conf,others
O=[N+]([O-])c1cccnc1SCc1c(F)cccc1Cl,5.5,1.6,2.6,-1.5,32.3*,-0.5,37.7*,
Cc1nn(Cc2ccccc2)c(C)c1NC(=O)c1cc(-c2ccco2)on1,1.7,0.3,-1.1,-1.5,6.8,-2.5,.,
CN1C(=O)C(Cc2cnc[nH]2)NC1=S (centres undefined),3.4,-0.9,-5.1,-8.6,2.7,3.9,.,
Cc1ccc(-c2n[nH]c(=O)c3ccccc23)cc1S(N)(=O)=O,-0.6,-1.9,-3.6,7.9,-1.2,7.9,.,
CCCCCOc1ccc(/C=C/c2c([N+](=O)[O-])c(=O)n(C)c(=O)n2C)cc1,-0.5,0.5,3.5,4.1,68.8*,-7.2,52.6*,LYPLA2 ABPP=36.0
COc1ccccc1NC(=O)CCN1C(=O)C2C3CCC(C3)C2C1=O (centres undefined),-0.9,0.0,-1.0,-0.9,0.2,2.0,.,
O=C(NCc1ccc2c(c1)OCO2)C1CCC(CNS(=O)(=O)c2cccc3nsnc23)CC1 (centres undefined),1.2,0.2,1.6,-4.0,34.5*,5.9,38.5*,
CN(C1CCCCC1)S(=O)(=O)c1ccc(S(=O)(=O)N(CC(=O)Nc2ccccc2)C2CC2)cc1,-1.1,-17.9,4.3,0.3,-29.3,-25.2,.,
CC(=O)Nc1ccc(C(=O)OCC(=O)N(c2ccccc2)C2CCS(=O)(=O)C2)cc1 (centres undefined),.,0.4,.,-1.1,-1.1,0.3,.,
COc1cccc(NC(=O)CCC2CCN(C(=O)c3ccc(C(C)=O)s3)CC2)c1,-1.8,1.5,-6.7,-3.7,27.1*,5.7,32.5*,
Cc1cc(C)n2nc(NCc3cccc(Br)c3)nc2n1,3.3,1.2,-7.5,-3.3,8.5,-1.1,.,
CC(=O)Nc1ccc(N2CCN(c3ccc(C(F)(F)F)cn3)CC2)nc1,-4.3,3.9,0.1,3.9,52.3*,-2.5,51.0*,LYPLA2 ABPP=27.0
O=C(NC1CCCCCC1)C1CCCN(c2ncccn2)C1 (centres undefined),3.9,0.3,-0.3,-2.9,3.0,-0.4,.,
COc1ccc(N2CCN(C(=O)c3ccc(CNc4c(N5CCOCC5)c(=O)c4=O)cc3)CC2)cc1,3.2,1.4,0.0,-1.6,51.5*,-3.3,58.0*,LYPLA2 ABPP=35.0
O=C(O)c1cccc2c1C(=O)c1ccc(-c3ccc(F)cc3OCc3ccccc3)cc1S2(=O)=O,.,-9.1,.,-4.3,34.7*,11.9,29.4*,
